Laboratory results: PubChem BioAssay (Tox21)
Results filed as inconclusive are left out. Where a call stands in place of a potency, no number is given. A number with no mark means an inactive call. The source made the active and inactive calls. The call rests on the fitted dose curve; in most records, active means well fitted activation curve with a large enough effect in the repeat runs; inconclusive means weak or mixed curves; inactive means flat fitted curve, though single readings scatter.

assay: A CellTox Green Cytotoxicity Assay to monitor cytotoxicity in HepG2 cells - 40 hour (AID 1224879); settings: CellTox Green fluorescence; series mostly up to 76.8 µM; further: nearly all actives have a fitted effect of over 40% in size
Source text: National Center for Advancing Translational Sciences [NCATS]
NIH Chemical Genomics Center [NCGC]
U.S. Environmental Protection Agency [EPA]
National Institutes of Environmental Health Sciences [NIEHS]
National Toxicology Program [NTP]
Cell-based models are critical for drug discovery. Determining the natural cytotoxic effects resulting from test compounds is an essential research activity. A CellTox Green Cytotoxicity Assay to monitor cytotoxicity in real time of continues cell culture during 40 hours of the compound treatment was used to screen Tox21 10K library compounds in HepG2 cells. CellTox Green Cytotoxicity Assay is a nonlytic, homogeneous, biofluorescent method to measure cytotoxicity in cell culture after experimental manipulation. The assay system uses a proprietary asymmetric cyanine dye that is excluded from viable cells but preferentially stains the dead cell's DNA. […] Viable cells produce no appreciable increases in fluorescence. Therefore, the fluorescence signal produced by the binding interaction with dead cell DNA is proportional to cytotoxicity.
The mixture of HepG2 cell suspension and reagents were dispensed at 600cells/6 ul/well in 1536-well tissue culture treated black solid bottom plates using a Multidrop dispenser. After the assay plates were incubated at a 37 C/5% CO2 incubator for 5 hours, 23 nL of compounds dissolved in DMSO, positive and negative controls was transferred to the assay plate by a pintool work station. The plates were incubated at 37 C for 40 hours. The fluorescence intensity were measured at 0h, 8h, 16h, 24h, 32h and 40h time points using ViewLux plate reader during compound treatment.
Potency means the concentration at half of the fitted maximal effect.

Row | Compound | Potency | cytotoxicity increase
1 | CC(C)Cc1ccc(C(C)C(=O)OCc2ccccn2)cc1 (stereo not given) | inactive | 
2 | OCCN1CCN(CCCN2c3ccccc3C=Cc3ccccc32)CC1 | inactive | 
3 | CCCCCCCCCCO[C@@H]1O[C@H](CO)[C@@H](O)[C@H](O)[C@H]1O | inactive | 
4 | CCNc1cc(O)ccc1C | inactive | 
5 | CC(=O)[O][Al][O]C(C)=O | inactive | 
6 | CCCCc1ncc(/C=C(\Cc2cccs2)C(=O)O)n1Cc1ccc(C(=O)O)cc1 | inactive | 
7 | Brc1c2ccccc2cc2ccccc12 | inactive | 
8 | CO[C@@H]1[C@H](OC(=O)/C=C/C=C/C=C/C=C/C(=O)O)CC[C@]2(CO2)[C@H]1[C@@]1(C)O[C@@H]1CC=C(C)C | inactive | 
9 | C=CCOC(=O)CCC1CCCCC1 | inactive | 
10 | COc1ccc(C(=O)Nc2nc3ccccc3c(NCc3ccccc3)c2C#N)cc1 | inactive | 
11 | Cc1cccc(C)c1NC(=O)CN(CC(=O)O)CC(=O)O | inactive | 
12 | OC[C@H]1O[C@@H](OCCc2ccc(O)cc2)[C@H](O)[C@@H](O)[C@@H]1O | inactive | 
13 | COc1cc(Cl)c(OC)cc1N | inactive | 
14 | CCOc1ccc(N)c([N+](=O)[O-])c1 | inactive | 
15 | C=CC(=O)OCCOc1ccccc1 | inactive | 
16 | NC(N)=NCCC[C@H](N)C(=O)O |  | -3.66% [at 6.97 µM]
17 | C#Cc1cccc(Nc2ncnc3cc(OCCOC)c(OCCOC)cc23)c1 | inactive | 
18 | Cc1ccccc1S(=O)(=O)O | inactive | 
19 | CCCCCCCCCCCCCCOS(=O)(=O)O | 34.7 µM (active) | 
20 | CC(=O)c1cccc([N+](=O)[O-])c1 | inactive | 

Row | Compound | Potency | cytotoxicity increase
21 | NC(=O)C(c1ccccc1)(c1ccccc1)[C@@H]1CCN(CCc2ccc3c(c2)CCO3)C1 | 23.9 µM (active) | 
22 | Cc1ccc(C(=O)Oc2ccc(C(O)CNC(C)(C)C)cc2OC(=O)c2ccc(C)cc2)cc1 (stereo not given) | 19 µM (active) | 
23 | Cc1oc2c(NC(=O)c3c(Cl)cccc3Cl)cccc2c1C(C)(C)O | 38.9 µM (active) | 
24 | Cc1ccc(N=Nc2c(O)c(C(=O)O)cc3ccccc23)c(S(=O)(=O)O)c1 | inactive | 
25 | CCOC(=O)Cc1cccc2ccccc12 | 21.9 µM (active) | 
26 | CC1CCC(=O)C1=O (stereo not given) | inactive | 
27 | CCO[C@H](Cc1ccc(OCCc2ccc(OS(C)(=O)=O)cc2)cc1)C(=O)O | inactive | 
28 | C=C(C)C(=O)OCCO | inactive | 
29 | CCN(CC)c1ccc2c(-c3ccccc3C(=O)O)c3ccc(=[N+](CC)CC)cc-3oc2c1 | 24.5 µM (active) | 
30 | CN(C)c1ccc(CCO)cc1 | inactive | 
31 | CC(C)C[C@H]1C(=O)N2CCC[C@H]2[C@]2(O)O[C@](NC(=O)[C@@H]3C=C4c5cccc6[nH]c(Br)c(c56)C[C@H]4N(C)C3)(C(C)C)C(=O)N12 | inactive | 
32 | CCCCCCCCO[C@@H]1O[C@H](CO)[C@@H](O)[C@H](O)[C@H]1O | inactive | 
33 | c1ccc(CNCCNCc2ccccc2)cc1 | inactive | 
34 | CCCCCCCC/C=C\CCCCCCCC(=O)OCC | inactive | 
35 | Cc1[nH]c(C)c(Cl)c(=O)c1Cl |  | -5.76% [at 15.8 µM]
36 | Nc1cc(C(=O)O)c(O)c(S(=O)(=O)O)c1 | inactive | 
37 | CCOC(=O)C(F)(F)F | inactive | 
38 | CCC(C)(C)CC | inactive | 
39 | C/C=C/C(=O)CC |  | -0.322% [at 15.8 µM]
40 | COc1cc2nc(Cl)nc(N)c2cc1OC | inactive | 
